From PubChem BioAssay (NCI) come the findings set out here.

Test systems include HCT-15 colon; HT29 colon; SNB-75 CNS; SNB-19 CNS; U251 CNS; PC-3 prostate; UACC-62 melanoma; LOX IMVI melanoma; SK-MEL-28 melanoma.
What all share (assay): NCI-60 one-dose screen, 48 h (100 = growth as untreated, 0 = no growth, -100 = all killed)
What all share (settings): 10 µM unless noted

Compounds without any hit were thinned out: in the full panel of roughly 83,000, 20% have a hit.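 Testing used 96-well plates and a 48-hour single-concentration exposure. Example: -40 means 40% of the starting cells died.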 A number with no mark means an inactive call. Activity calls are given as the source filed them. The calls were made as follows: active = growth percent below 10; inactive = the rest.

In the case of `CCc1nnc(CNc2ccc(Cl)cc2)o1`, the growth in the assay on HCT-15 colon is 100%; in the assay with HT29 colon, 95.1%; with SNB-75 CNS, 82.7%; with SNB-19 CNS it was 106%; in the assay with U251 CNS, 98.2%; in the assay on PC-3 prostate, 95.1%. Further, the growth in the assay with UACC-62 melanoma is 93.7%; in the assay on LOX IMVI melanoma, 91.2%; in the assay on SK-MEL-28 melanoma, 100%.
With `COc1ccc2cc(-c3nn(-c4ccc(C(=O)O)cc4)cc3CO)ccc2c1`, the growth is 98.1% in the assay with HCT-15 colon; 98.7% with HT29 colon; 80.9% in the assay on SNB-75 CNS; 103% in the assay with SNB-19 CNS; 104% in the assay on U251 CNS; 98.7% with PC-3 prostate. Also, the figures for the growth with UACC-62 melanoma, in the assay on LOX IMVI melanoma and in the assay on SK-MEL-28 melanoma were 103%, 101% and 112%, respectively.
With `COc1cc(/C=C/c2cc(/C=C/c3ccc(O)c(OC)c3)n(-c3c(Cl)cccc3Cl)c(=O)n2)ccc1O`, the growth is 10.3% in the assay with HCT-15 colon; -30.4% (active) with HT29 colon; 49.4% with SNB-75 CNS; 34.1% in the assay on SNB-19 CNS; 8.54% (active) with U251 CNS; 34.9% in the assay on PC-3 prostate. Moreover, the growth was 38.2% in the assay with UACC-62 melanoma, 2.83% (active) in the assay on LOX IMVI melanoma and 17.6% in the assay with SK-MEL-28 melanoma.
In the case of `C=CC(COC(c1ccccc1)(c1ccccc1)c1ccccc1)N(CC)CC` (configuration not stated), the growth is 16.7% with HCT-15 colon; 14.6% in the assay with HT29 colon; 73% with SNB-75 CNS; 82.1% in the assay with SNB-19 CNS; 52.5% in the assay on U251 CNS; 47.9% in the assay on PC-3 prostate. For the same compound, the values for the growth in the assay with UACC-62 melanoma, with LOX IMVI melanoma and in the assay with SK-MEL-28 melanoma were 44.8%, 49.5% and 59.4%, respectively.
In the case of `Nc1nc2ncc(CCNc3ccc(C(=O)O)cc3)nc2c(=O)[nH]1`, the growth with HCT-15 colon is 102%; in the assay on HT29 colon it was 97.5%; in the assay on SNB-75 CNS, 110%; in the assay on SNB-19 CNS, 111%; in the assay with U251 CNS, 109%; in the assay with PC-3 prostate, 92.4%. The growth was 111% in the assay on UACC-62 melanoma, 102% with LOX IMVI melanoma and 118% in the assay on SK-MEL-28 melanoma.
Regarding `Cc1cc(N2CCOCC2)nc(N[C@@H]2CCC[C@H](Nc3ccnc4cc(Cl)ccc34)C2)n1`, the growth was -43.5% (active) in the assay with HCT-15 colon; -52.9% (active) with HT29 colon; -37.3% (active) with SNB-75 CNS; 34.8% in the assay with SNB-19 CNS; -57.3% (active) in the assay on U251 CNS; 9.75% (active) in the assay on PC-3 prostate. The values for the growth in the assay on UACC-62 melanoma, with LOX IMVI melanoma and with SK-MEL-28 melanoma were -79.7% (active), -77.3% (active) and -74.3% (active), respectively.
As to `CCN1CCC2(CC1)NC(=O)c1c(c3ccc(Cl)c(Cl)c3n1C)C2C#N` (configuration not stated), the growth was 14.3% with HCT-15 colon; 7.28% (active) with HT29 colon; 51.2% with SNB-75 CNS; 84.9% with SNB-19 CNS; 57% in the assay on U251 CNS; 47.1% in the assay with PC-3 prostate. Moreover, the growth in the assay with UACC-62 melanoma was -83.2% (active); in the assay with LOX IMVI melanoma, 30.6%; with SK-MEL-28 melanoma, -100% (active).
`COc1cc2c(cc1-c1c(C)noc1C)ncc1nc(C3CCC(F)(F)CC3)n([C@H](C)COC(F)F)c12`: the growth in the assay with HCT-15 colon is 16.8%; with HT29 colon, 17.3%; in the assay with SNB-75 CNS, 37%; in the assay on SNB-19 CNS, 47.7%; in the assay with U251 CNS, 46.8%; in the assay with PC-3 prostate, 33.1%. Also, the values for the growth in the assay with UACC-62 melanoma, in the assay with LOX IMVI melanoma and with SK-MEL-28 melanoma were 17.8%, 14.8% and 54.4%, respectively.
In the case of `CN1CCN(Cc2ccc(NC(=O)c3cncc(C#Cc4cncn5ccnc45)c3)cc2C(F)(F)F)CC1`, the growth is 46.1% in the assay with HCT-15 colon; 19.2% in the assay with HT29 colon; 123% with SNB-75 CNS; 92.4% with SNB-19 CNS; 76.9% in the assay with U251 CNS; 90.3% in the assay on PC-3 prostate. Moreover, the results for the growth with UACC-62 melanoma, in the assay with LOX IMVI melanoma and in the assay with SK-MEL-28 melanoma were 18.7%, 4.74% (active) and 30.3%, respectively.
Take `CC1=C[C@H]2c3c(c(O)c(O)c4oc5cc(O)ccc5c(=O)c34)[C@H](c3cc(O)c(O)c4oc5cc(O)ccc5c(=O)c34)[C@H]2C(C)(C)C1`: the growth in the assay on HCT-15 colon was 33.4%; with HT29 colon, 20.2%; with SNB-75 CNS, 21.3%; in the assay with SNB-19 CNS it was 22.1%; in the assay on U251 CNS, 14.8%; with PC-3 prostate, 29.7%. The growth in the assay on UACC-62 melanoma is 5.54% (active); in the assay with LOX IMVI melanoma, 16.2%; with SK-MEL-28 melanoma it was 46.9%.
As to `Clc1ccc2nc3nc4ccc[nH]c4cc3c2c1`, the growth in the assay on HCT-15 colon was 69.3%; in the assay with HT29 colon, 83.8%; with SNB-75 CNS, 88.8%; in the assay on SNB-19 CNS it was 89%; with U251 CNS, 82.8%; with PC-3 prostate, 75.1%. The growth with UACC-62 melanoma was 80.4%; in the assay with LOX IMVI melanoma, 91.9%; in the assay with SK-MEL-28 melanoma, 111%.
Regarding `O=C1C=C(OCC=C(Cl)Cl)C(=O)c2ccccc21`, the growth with HCT-15 colon is 64.2%; with HT29 colon, 82.4%; in the assay with SNB-75 CNS, 50.6%; with SNB-19 CNS, 98.7%; in the assay on U251 CNS, 75.7%; in the assay on PC-3 prostate, 80.9%. Also, the figures for the growth in the assay with UACC-62 melanoma, in the assay on LOX IMVI melanoma and in the assay on SK-MEL-28 melanoma were 87%, 28.8% and 104%, respectively.
On to `COc1cccc(/C=C2\Oc3cc(OCCN4CCCC4)ccc3C2=O)c1`, for which the growth in the assay with HCT-15 colon is 67%; in the assay on HT29 colon, 35.2%; in the assay on SNB-75 CNS, 87.3%; in the assay with SNB-19 CNS it was 102%; in the assay with U251 CNS, 92.1%; in the assay on PC-3 prostate, 83.6%. Moreover, the growth was 106% in the assay with UACC-62 melanoma, 76.1% in the assay with LOX IMVI melanoma and 102% with SK-MEL-28 melanoma.
